The text below walks through data of PubChem BioAssay (Tox21).

Experiment [1] in a line: qHTS assay for small molecule agonists of the p53 signaling pathway (AID 651631; calls by dose curve; further: nearly all actives have a fitted effect of over 15% in size). In short, it runs like this:
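Agonist mode screen using a stably integrated beta-lactamase gene under p53 response elements in HCT-116 cells. Compound exposure lasts 16 h at 37 °C; fluorescence intensity is measured following 2 h FRET substrate loading.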
(In general: In qHTS, concentration-response curves come from the screen itself.)

A short description of experiment [2]: qHTS assay for small molecules that induce genotoxicity in human embryonic kidney cells expressing luciferase-tagged ATAD5 (AID 651632). Further: nearly all actives have a fitted effect of over 15% in size. In short, it runs like this:
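HEK293T cells carrying luciferase-tagged ATAD5 were given compound or DMSO vehicle and incubated 16 hr at 37C, 5% CO2. Luciferase activity was read after 30 min at room temperature with Amplite; a rise signals genotoxic stress.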

Experiment [3] can be described thus: qHTS assay for small molecule agonists of the p53 signaling pathway - cell viability (AID 651633; calls by dose curve;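 further: p53RE-bla HCT reporter cells with a stable beta-lactamase p53 reporter; series mostly up to about 83 µM; nearly all actives have a fitted effect of over 30% in size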). In short, it runs like this: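 p53RE-bla cells, seeded at 4,000 per well and rested 5 h at 37 C/5% CO2, received compounds in DMSO for 16 h at 37 C. CellTiter-Glo was then added, and luminescence was read after 30 min at room temperature to gauge cytotoxicity.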

Experiment [4] in a line: qHTS assay for small molecules that induce genotoxicity in human embryonic kidney cells expressing luciferase-tagged ATAD5 - cell viability (AID 651634; calls by dose curve; further: nearly all actives have a fitted effect of over 25% in size; further: potency means the concentration at half of the fitted maximal effect). In short, it runs like this:
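HEK293T cells carrying luciferase-tagged ATAD5, 2,000 cells/well, exposed to compound for 15.5 hr at 37C. Viability read as live-cell protease activity by CellTiter-Fluor fluorescence after 30 min at 37C.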

Experiment [5] can be described thus: qHTS assay for small molecule disruptors of the mitochondrial membrane potential - cell viability (AID 720634; calls by dose curve;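 further: human HepG2 liver cancer cells; series mostly up to about 83 µM; nearly all actives have a fitted effect of over 20% in size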). Summed up: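 HepG2 cells, 2,000 per well, attached overnight, then treated 1 hr at 37 C, 5% CO2. Viability read as ATP by CellTiter-Glo luminescence after 30 min at room temperature. Read in the same wells as the m-MPI membrane-potential dye assay.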

Experiment [6] in a line: qHTS assay to test for compound auto fluorescence at 590 nm (red) in HepG2 cells (AID 720674). Summed up: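 Compound auto-fluorescence is scored relative to Rose Bengal sodium, measured at 540/590 nm in live HepG2 cultures after 1 hr compound contact (37 C, 5% CO2).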
Experiment [7] can be described thus: qHTS assay to test for compound auto fluorescence at 535 nm (green) in HepG2 cells (AID 720675).
Experiment [8] in a line: qHTS assay to test for compound auto fluorescence at 460 nm (blue) in HEK293 cells (AID 720678). Summed up: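 Triamterene serves as the blue fluorophore standard. Compound signal at 405/460 nm is read in HEK293 wells (2,000 cells, 10% dialyzed FBS) after overnight treatment at 37C.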
Experiment [9] is described as follows: qHTS assay to test for compound auto fluorescence at 590 nm (red) in HEK293 cells (AID 720679). Summed up:
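We plated HEK293 cells in 10% dialyzed FBS medium, let them adhere for 4-5 hr, then added 23 nL compound. Overnight at 37C and 5% CO2 preceded fluorescence measurement at 540/590nm.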

The nature of experiment [10]: qHTS assay to test for compound auto fluorescence at 535 nm (green) in HEK293 cells (AID 720680).
The nature of experiment [11]: qHTS assay to test for compound auto fluorescence at 460 nm (blue) in HEK293 cell free culture (AID 720681). Summed up: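 Test compounds were pinned into cell-free culture medium (DMEM with 10% FBS) and fluorescence was read directly at Ex/Em 405/460 nm. Signals were expressed as fluorescence equivalents of triamterene, with DMSO vehicle as control.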
Experiment [12] in a line: qHTS assay to test for compound auto fluorescence at 535 nm (green) in HEK293 cell free culture (AID 720682). Summed up:
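No cells present: wells hold DMEM supplemented with 10% FBS, into which compound or vehicle is pinned. Green emission is then recorded (485 nm excitation, 535 nm emission) and scaled to fluorescein.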

Experiment [13] in a line: qHTS assay to test for compound auto fluorescence at 590 nm (red) in HEK293 cell free culture (AID 720683). In short, it runs like this:
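Tox21 10K library compounds were pinned into cell-free DMEM with 10% FBS and fluorescence was read at excitation 540 nm. Activity is expressed as Rose Bengal sodium equivalency.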

Experiment [14] can be described thus: qHTS assay to test for compound auto fluorescence at 590 nm (red) in HepG2 cell free culture (AID 720684). Summed up:
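Red fluorescence (540 nm excitation, 590 nm emission) was measured after compound transfer into cell-free MEM supplemented with 10% FBS. Values are equivalencies against Rose Bengal sodium.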

Experiment [15] can be described thus: qHTS assay to test for compound auto fluorescence at 460 nm (blue) in HepG2 cell free culture (AID 720685). In short, it runs like this: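 Compound (23 nL) or DMSO pinned into cell-free MEM with 10% FBS; blue fluorescence read at 405/460 nm excitation/emission, expressed as auto-fluorescence equivalency to triamterene.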
Experiment [16] in a line: qHTS assay to test for compound auto fluorescence at 535 nm (green) in HepG2 cell free culture (AID 720686).
Experiment [17] in a line: qHTS assay for small molecule disruptors of the mitochondrial membrane potential (AID 720635). Summed up:
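HepG2 cells (2,000/well) attached overnight at 37C, then took compound for 1 hr at 37C, 5% CO2. Mito-MPS dye was added for 30 min; fluorescence was read at 490/535 nm (monomers) and 540/590 nm (aggregates).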

Experiment [18] is described as follows: qHTS assay to test for compound auto fluorescence at 460 nm (blue) in HepG2 cells (AID 720687). Summed up: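 Cells (2,000/well in MEM with 10% FBS) attached overnight at 37 C, then were exposed to compound or DMSO for 1 hr at 37 C, 5% CO2. Fluorescence read at Ex/Em 405/460 nm, expressed as triamterene-equivalent signal.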
For experiment [19], the target named is Glucocorticoid receptor (Homo sapiens) (UniProt P04150). In words: qHTS assay to identify small molecule agonists of the glucocorticoid receptor (GR) signaling pathway (AID 720691; active means well fitted activation curve with a large enough effect in the signal ratio in the repeat runs, not every such curve was filed as active; the % refers to the signal ratio). In short, it runs like this: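 GR-bla HeLa cells carrying a GRE-driven beta-lactamase reporter, exposed to compounds for 18 h at 37 C. Reporter activation read as fluorescence after 2 h with LiveBLAzer B/G FRET substrate at room temperature.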
Chain of Glucocorticoid receptor (Homo sapiens) (P04150 whole entry, looked up): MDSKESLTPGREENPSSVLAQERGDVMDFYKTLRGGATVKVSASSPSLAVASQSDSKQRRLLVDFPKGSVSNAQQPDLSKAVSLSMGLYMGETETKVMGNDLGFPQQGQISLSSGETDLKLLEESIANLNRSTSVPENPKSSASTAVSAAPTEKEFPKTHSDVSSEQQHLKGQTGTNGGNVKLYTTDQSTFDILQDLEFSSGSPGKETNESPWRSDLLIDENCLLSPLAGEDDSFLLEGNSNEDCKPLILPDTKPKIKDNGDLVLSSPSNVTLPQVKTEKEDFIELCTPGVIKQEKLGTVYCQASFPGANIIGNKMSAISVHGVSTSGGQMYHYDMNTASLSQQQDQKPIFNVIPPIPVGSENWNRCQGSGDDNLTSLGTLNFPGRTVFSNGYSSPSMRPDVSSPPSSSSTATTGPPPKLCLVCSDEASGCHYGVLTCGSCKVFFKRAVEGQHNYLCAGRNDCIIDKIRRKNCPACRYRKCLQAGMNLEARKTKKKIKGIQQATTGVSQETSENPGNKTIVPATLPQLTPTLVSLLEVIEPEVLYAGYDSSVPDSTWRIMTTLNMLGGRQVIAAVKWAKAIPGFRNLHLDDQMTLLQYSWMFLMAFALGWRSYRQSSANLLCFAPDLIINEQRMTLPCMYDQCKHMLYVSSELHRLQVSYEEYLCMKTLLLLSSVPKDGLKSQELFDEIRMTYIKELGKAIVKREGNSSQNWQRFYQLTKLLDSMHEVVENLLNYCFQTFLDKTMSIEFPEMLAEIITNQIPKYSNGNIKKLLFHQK

The target is the same in experiment [20]. In words: qHTS assay to identify small molecule antagonists of the glucocorticoid receptor (GR) signaling pathway (AID 720692; active means well fitted inhibition curve with a large enough effect in the signal ratio in the repeat runs, not every such curve was filed as active; the % refers to the signal ratio). Summed up: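 GR-bla HeLa cells carrying a GRE-driven beta-lactamase reporter received compound after 4 h plating, then dexamethasone (5 nM final). After 18 h at 37C, the FRET substrate was loaded for 2 h at room temperature and fluorescence read.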

Where “and” joins values, the source holds several entries; their conditions need not be identical. Equal entries are not always repeated. Records with an inconclusive call do not appear. Calls of active or inactive are those of the source. Unless noted, the call rests on the fitted dose curve; in most records, active means well fitted curve in the direction sought with a large enough effect in the repeat runs; inconclusive means weak or mixed curves; inactive means no such curve, though single readings can be large; an effect the other way counts as inactive or inconclusive.

Regarding `C[C@]12C=CC(=O)C=C1CC[C@@H]1[C@@H]2[C@@H](O)C[C@@]2(C)[C@H]1CC[C@]2(O)C(=O)CO`, the Potency result in [1], in experiment [2], in experiment [3], in experiment [4] and in experiment [5] was “inactive” in each case. Moreover, the result in experiment [6], in experiment [7], in experiment [8], in experiment [9], in experiment [10] and in experiment [11] was inactive. Further, the molecule was classed as inactive in experiment [12], in [13], in experiment [14], in experiment [15] and in experiment [16].

For the molecule `C1N2CN3CN1CN(C2)C3`, the Potency entry in [1], in experiment [3], in experiment [4], in experiment [5] and in [17] was “inactive” throughout. The call in experiment [6], in experiment [7], in experiment [8], in [9], in experiment [10] and in [11] was inactive. For the same molecule, the call in experiment [12], in [13], in experiment [14], in experiment [15] and in experiment [18] was inactive.

For `Nc1ccc(C(=O)O)cc1`, the Potency result in experiment [1], in [3], in [4], in experiment [5], in experiment [17] and in experiment [19] was “inactive” in each case. Also, the molecule was called inactive in experiment [6], in experiment [7], in experiment [8], in experiment [9], in [10] and in [11]. The molecule was called inactive in [12], in [13], in experiment [14], in experiment [15], in experiment [16] and in [20].

As for `NC(=O)c1ccccc1O`, the Potency result in [1], in experiment [3], in experiment [4], in [5], in [17] and in experiment [19] was “inactive” in each case. In addition, the molecule was called inactive in experiment [6], in [7], in [8], in experiment [9], in experiment [10] and in [11]. In addition, the molecule was called inactive in [12], in experiment [13], in [14], in experiment [15], in experiment [18] and in experiment [20].

Regarding `O=C(O)c1[nH]n(-c2ccc(S(=O)(=O)O)cc2)c(=O)c1N=Nc1ccc(S(=O)(=O)O)cc1`, the Potency entry in experiment [1], in [3], in experiment [5] and in [17] was “inactive” in each case. Also, the Potency in [4] was 30.7 µM (active) and 57.1 µM (active). For the same molecule, the call in [6], in [7], in experiment [8], in experiment [9], in experiment [10] and in experiment [11] was inactive. Besides, the outcome in experiment [12], in [13], in [14] and in [15] was inactive.

In the case of `O=C(O)CCCCCCCC(=O)O`, the Potency result in experiment [1], in experiment [3], in experiment [4], in experiment [5] and in experiment [17] was “inactive” throughout. Also, the molecule was called inactive in experiment [6], in experiment [7], in experiment [8], in [9], in experiment [10] and in experiment [11]. The result in experiment [12], in experiment [13], in experiment [14], in [15], in experiment [16] and in experiment [18] was inactive.

Regarding `NNC(=O)c1ccncc1`, the Potency result in experiment [1], in [3], in [4], in experiment [5], in [17] and in [19] was “inactive” in each case. Besides, the outcome in [6], in experiment [7], in experiment [8], in experiment [9], in experiment [10] and in [11] was inactive. The molecule was classed as inactive in experiment [12], in experiment [13], in [14], in experiment [15], in experiment [16] and in [20].

Regarding `Nc1ccc(S(=O)(=O)c2ccc(N)cc2)cc1`, the Potency result in [1], in experiment [2], in experiment [3], in [4], in [5] and in [17] was “inactive” throughout. For the same molecule, the call in experiment [6], in experiment [7], in [8], in [9], in experiment [10] and in experiment [11] was inactive. In addition, the molecule was classed as inactive in experiment [12], in experiment [13], in [14], in [15] and in experiment [18].
